# Inconclusive results are not listed. Active and inactive are the calls of the source. The call rests on the fitted dose curve; in most records, active means well fitted inhibition curve with a large enough effect; inconclusive means small, poorly fitted or top-dose-only effect; inactive means flat fitted curve, though single readings scatter.
# Test system: CP262
# Test: qHTS profiling for inhibitors of Plasmodium falciparum proliferation (AID 504749); further: nearly all actives have a fitted effect of over 60% in size;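 on activity, negative = inhibition: 0% = DMSO vehicle and full inhibition = artemisinin control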
# Settings: P. falciparum in erythrocytes, SYBR Green DNA, 72 h; series mostly up to 28.7 µM; activity, negative = inhibition: at the top concentration
# Procedure, shortened: (§1)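 Infected RBCs, 0.3% parasitemia/2.5% Hct final; cpd 72 h, 37 C, 5% CO2; lysis buffer with saponin/triton/SYBR Green I, o/n RT dark; FI 485/535; norm. to artemisinin (0.29 uM) and DMSO.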
# Potency means the concentration at half of the fitted maximal effect.
SMILES,"activity, negative = inhibition",Potency
CCCCc1ccc(C(=O)O)nc1,-4% (inactive),–
COC(=O)c1cncn1C(C)c1ccccc1 (configuration not stated),0% (inactive),–
O=[N+]([O-])c1ccc([As](=O)(O)O)cc1,–,8.49 µM (active)
Cc1ccc(Cl)c(O)c1,0% (inactive),–
COC(C)(C)CCCC(C)C/C=C/C(C)=C/C(=O)OC(C)C (configuration not stated),0% (inactive),–
CC(C)NC(C)Cc1ccc(I)cc1 (configuration not stated),3.33% (inactive),–
CC(=O)OCC1=C(C(=O)O)N2C(=O)[C@@H](N)[C@@H]2SC1,8.25% [at 12.8 µM] (inactive),–
CCCN1CCC[C@H](c2cccc(O)c2)C1,0% (inactive),–
COC(=O)[C@@H](N)CCCN=C(N)N[N+](=O)[O-],4.42% (inactive),–
CC[N+]1(CCOC(=O)C(O)(c2ccccc2)c2ccccc2)CCCCC1,-21.7% (inactive),–
Cc1cc(O)ccc1Cl,8.07% (inactive),–
CCCCCCCCCC(CC)c1ccc(S(=O)(=O)O)cc1 (configuration not stated),7.4% (inactive),–
O=C(O)COc1ccccc1,0.949% (inactive),–
c1ccc(C2(c3ccccc3)CC2C2=NCCN2)cc1 (configuration not stated),-1.46% (inactive),–
O=C(O)C(Cl)Cl,-8.33% (inactive),–
C#CC1(O)CCC2C3CCC4=CC(=O)CCC4(C)C3CCC21C (configuration not stated),0% (inactive),–
C[C@]12CCC(=O)C(O)=C1CC[C@@H]1[C@H]3CCC(=O)[C@@]3(C)CC[C@@H]12,-2.14% (inactive),–
CN1C2CCC1CC(OC(=O)c1cc(Cl)cc(Cl)c1)C2 (configuration not stated),-0.545% (inactive),–
NC(=O)CN1CC(O)CC1=O (configuration not stated),-8.05% (inactive),–
C=CCN1CC[C@]23CCCCC2[C@H]1Cc1ccc(O)cc13 (some centres not stated),12.9% (inactive),–
C1CCC(NC2CCCCC2)CC1,3.78% (inactive),–

# Test system: CP265
# Test: as above
# Settings: P. falciparum in erythrocytes, SYBR Green DNA, 72 h; series mostly up to 28.7 µM; activity, negative = inhibition: at the top concentration
# Procedure, shortened: as §1
SMILES,"activity, negative = inhibition",Potency
CCCCc1ccc(C(=O)O)nc1,3.8% (inactive),–
O=[N+]([O-])c1ccc([As](=O)(O)O)cc1,–,10 µM (active)
Cc1ccc(Cl)c(O)c1,11.1% (inactive),–
COC(C)(C)CCCC(C)C/C=C/C(C)=C/C(=O)OC(C)C (configuration not stated),–,11.2 µM (active)
CC(C)NC(C)Cc1ccc(I)cc1 (configuration not stated),-21.6% (inactive),–
CCCCCCCCCCCCCCCC[N+](C)(C)C,–,11.2 µM (active)
CCCN1CCC[C@H](c2cccc(O)c2)C1,-17.6% (inactive),–
CN(C)[C@@H]1C(=O)C(C(N)=O)=C(O)[C@@]2(O)C(=O)C3=C(O)c4c(O)cccc4[C@@](C)(O)[C@H]3[C@H](O)[C@@H]12,-12.2% (inactive),–
COC(=O)[C@@H](N)CCCN=C(N)N[N+](=O)[O-],2.29% (inactive),–
CC[N+]1(CCOC(=O)C(O)(c2ccccc2)c2ccccc2)CCCCC1,-17.3% (inactive),–
CC(=O)[O][Hg][c]1ccccc1,–,8.91 µM (active)
Cc1cc(O)ccc1Cl,4.38% (inactive),–
CCCCCCCCCC(CC)c1ccc(S(=O)(=O)O)cc1 (configuration not stated),-6.69% (inactive),–
O=C(O)COc1ccccc1,7.2% (inactive),–
c1ccc(C2(c3ccccc3)CC2C2=NCCN2)cc1 (configuration not stated),-9.32% (inactive),–
O=C(O)C(Cl)Cl,3.38% (inactive),–
C#CC1(O)CCC2C3CCC4=CC(=O)CCC4(C)C3CCC21C (configuration not stated),2.46% (inactive),–
CN1C2CCC1CC(OC(=O)c1cc(Cl)cc(Cl)c1)C2 (configuration not stated),-19.2% (inactive),–
NC(=O)CN1CC(O)CC1=O (configuration not stated),3.69% (inactive),–
C=CCN1CC[C@]23CCCCC2[C@H]1Cc1ccc(O)cc13 (some centres not stated),-0.823% (inactive),–
C1CCC(NC2CCCCC2)CC1,-8.94% (inactive),–

# Reference: PubChem BioAssay (NCATS)
